Reference: PubChem BioAssay AID720514 (Broad Institute, 2013)
The campaign covered roughly 2,100 compounds. About 300 (14%) were called active. Another 2% or so got no clear call; they are omitted.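 The calls were made as follows: active = every replicate test run called active, with the signal falling and half-maximal concentration within twice the top valid dose; inconclusive = the replicate test runs disagree in their calls; inactive = every test run inactive, including effects in the opposite direction.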 These entries were drawn from the full list. Potency and affinity values are given separately.

Assay: reduced cellular PGC1a acetyl-lysine signal – cell-based, cherry-picked samples, dose response (AID 720514);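 also: actives lower the acetylation signal so they count as inhibitors of PGC1a acetylation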
Details: U2OS PGC1a acetylation, AlphaLISA, overnight; series mostly up to 19.5 µM

outcome, inactive:
Fc1ccc(CN(Cc2ccccc2)C(c2cccs2)c2nnnn2C2CCCCC2)cc1 (configuration not stated)
O=C(NCc1ccc(Cl)cc1)C1CCC(CNc2c(N3CCCC3)c(=O)c2=O)CC1 (configuration not stated)
Cc1cccc(Oc2nccc(C(F)(F)F)c2C(=O)Nc2ccc(F)cc2F)c1
c1coc(CN(Cc2cccs2)Cc2nnnn2C2CCCCC2)c1
C[C@@H](c1ccccc1)N1Cc2ccccc2Oc2cc(Br)ccc2S1(=O)=O
CCOC(=O)C1=CC[C@@H](c2ccc(F)cc2)N(S(=O)(=O)c2ccc(C)cc2)[C@H]1c1ccccc1
C=C[C@H]1C(C(=O)OCC)=CC[C@@H](c2ccccc2)N1S(=O)(=O)c1ccc(C)cc1
O=C(Nc1cccnc1)c1ccc(Oc2ccccc2)cc1
Nc1ccc(N2CCCCC2)cc1N1CCCCC1
O=C(Nc1cccnc1)c1ccc(Br)s1
Cc1ccc2[nH]c(=O)c(CN(Cc3ccc4c(c3)OCO4)Cc3nnnn3C3CCCC3)cc2c1
CC(C)CC#Cc1ccc([C@@H]2[C@H](CO)N3CCCCN(S(=O)(=O)Cc4ccccc4)C[C@@H]23)cc1
O=C(c1ccc(F)cc1)N1CC(=O)N2[C@H](CO)[C@@H](c3ccc(C#CCC4CCCC4)cc3)[C@@H]2C1
O=C(Nc1ccc(F)cc1)N1CC(=O)N2[C@@H](CO)[C@H](c3ccc(Br)cc3)[C@@H]2C1
Cc1cccc(OC2(c3ccccc3)OC(=O)c3ccccc32)c1C (configuration not stated)
O=C(COc1cccnc1[N+](=O)[O-])NCCc1ccc(Cl)cc1
COc1cccc(-c2ccc(C3[C@@H]4CN(S(=O)(=O)c5cccc(OC)c5)C[C@H]3N4)cc2)c1 (some centres not stated)
COc1ccccc1-c1ccc(C2[C@@H]3CN(Cc4cccc(F)c4)C[C@H]2N3)cc1 (some centres not stated)
N#Cc1ccccc1S(=O)(=O)N1CCN(Cc2cc3c(cc2Br)OCCO3)CC1
CC(C)(C)c1ccc(NC(=O)N2CCCN(c3ccc([N+](=O)[O-])cn3)CC2)cc1
Cc1ccc(O)c(C(=O)c2cnc3c(c2)CN(CCC(C)C)C(=O)N3)c1
COc1ccc(Cc2nc(-c3ccc(NC(=O)c4cccnc4)cc3)no2)cc1
C=CCn1c(=NC(=O)c2ccc(S(=O)(=O)N3CCCC3)cc2)sc2cc(NC(C)=O)ccc21
CCOCCn1c(CN(Cc2ccccc2)Cc2ccccc2)nc2c1c(=O)[nH]c(=O)n2C
N#Cc1ccc(Oc2cccnc2)cc1C#N
COc1ccc(NC(=O)C(=O)NCCC2CCCCN2S(=O)(=O)c2cccs2)cc1 (configuration not stated)
COc1ccccc1-c1ccc2c(c1)C(C)(Cc1ccc(OC(F)(F)F)cc1)C(=O)N2 (configuration not stated)
O=C1Nc2cc(S(=O)(=O)N3CCCC3)ccc2N2CCCC12 (configuration not stated)
Cc1cc(N2CCC(C(N)=O)CC2)nc(-c2ccccc2)n1
CCOC(=O)CC(S(=O)(=O)c1ccccc1)S(=O)(=O)c1ccccc1
COc1ccc(CNc2ccc(-c3ccc(OC)cc3)nn2)cc1
CCOC(=O)C1=C[C@@H](C(C)C)N(S(=O)(=O)c2ccc(C)cc2)[C@H]1c1ccc(C(F)(F)F)cc1
COc1ccc(C(C)(O)c2nc(-c3ccc(S(C)(=O)=O)cc3)cs2)cc1 (configuration not stated)
COc1ccc(CCNCc2ccc(-c3ccccc3)cc2)cc1OC
O=C1C=C(c2cc3ccccc3s2)CCC1
O=C(c1cccs1)N1CCN(c2nnc(-c3ccccc3)c3ccccc23)CC1
N=c1n(CCN2CCCC2)c2ccccc2n1CC(O)c1ccc(Cl)c(Cl)c1 (configuration not stated)
O=C(c1ccco1)N1CCN(c2nnc(-c3ccccc3)c3ccccc23)CC1
Cc1cccc2cc(CN(Cc3ccc(F)cc3)Cc3nnnn3C3CCCC3)c(=O)[nH]c12
Oc1ccc(C[C@@H]2CNCCN2CCC23CC4CC(CC(C4)C2)C3)cc1
CCn1nc(C)c(CN2CCc3c([nH]c4ccccc34)C2C(C)(C)C)c1C (configuration not stated)
CCOC(=O)C1(Cc2ccccc2)CCN(Cc2cccc(OC)c2O)CC1
Cc1cc(C)c2c(-n3cccc3)c(C(=O)NNS(=O)(=O)c3ccccc3)sc2n1
Cc1cccc(S(=O)(=O)N(C)C[C@@H]2OCc3cn(nn3)CCCC(=O)N([C@H](C)CO)C[C@H]2C)c1
C[C@H]1CN([C@@H](C)CO)C(=O)CCCn2cc(nn2)CO[C@H]1CN(C)S(=O)(=O)c1ccc(Cl)cc1
CC(=O)CCS(=O)(=O)c1ccc(C)c(C)c1
COC(=O)C[C@@H]1C[C@H]2c3cc(NC(=O)Nc4ccc(C(F)(F)F)cc4)ccc3O[C@H]2[C@H](CO)O1
O=C(C[C@@H]1C[C@@H]2c3cc(NC(=O)Nc4ccccc4F)ccc3O[C@@H]2[C@@H](CO)O1)NCc1ccc(Oc2ccccc2)cc1
COc1ccc(CCNC(=O)COc2ccc(S(=O)(=O)N3CCCC3)cc2)cc1
COc1ccc(CC(CC(=O)O)C(=O)Nc2ccc(OC)cc2)cc1 (configuration not stated)
CCn1c(SC/C=C/c2ccccc2)nnc1-c1cccs1
CC(=O)c1ccc(N2CCN(C(=O)C(=O)c3c(C)[nH]c4ccccc34)CC2)cc1
CC(=O)c1c(-c2ccccc2)[nH]c2ccccc12
O=C(Nc1ccc2c(c1)OCO2)C1CCN(c2ccc(S(=O)(=O)N3CCOCC3)cc2)CC1
O=C(Nc1cccc(S(=O)(=O)N2CCOCC2)c1)c1ccco1
O=C(CC1SC(=NCc2ccccc2)NC1=O)Nc1ccccc1 (configuration not stated)
O=C(CC1CC1)N[C@@H]1CC[C@H](CCNS(=O)(=O)c2ccc(Cl)cc2)O[C@H]1CO
COC(=O)CSc1nc(-c2ccccc2)cc(-c2ccco2)c1C#N
COc1cc(Cn2c(N)c(C#N)c3nc4ccccc4nc32)cc(OC)c1
CCC(C)(C)n1nnnc1CN(Cc1ccc(Cl)cc1)Cc1ccco1
O=C(/C=C/Sc1ncn[nH]1)c1ccc(Cl)cc1
Cc1sc(NC(=O)c2cccs2)nc1-c1ccccc1
